Among the test systems are SR leukemia; RPMI-8226 leukemia; OVCAR-8 ovarian; OVCAR-5 ovarian; OVCAR-4 ovarian; SK-OV-3 ovarian; IGROV1 ovarian; OVCAR-3 ovarian; HS 578T breast; NCI/ADR-RES ovarian.
Common to all, as to assay: NCI-60 one-dose screen, 48 h (100 = growth as untreated, 0 = no growth, -100 = all killed)
Holding throughout (details): 10 µM unless noted

Values joined by “and” are separate entries in the source; they are usually repeats but may differ in a detail not shown here. Equal values may be shown once. About 83,000 compounds went through this panel and 20% of them were active in at least one assay; those are over-represented in the sample as a whole.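 Activity criterion: percent growth below 10, measured after cells in 96-well plates were exposed to a single compound concentration for 48 hours.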 Active and inactive are the calls of the source.

For `COc1ccc(CCN(C)CCCC(C#N)(c2ccc(OC)c(OC)c2)C(C)C)cc1OC` (stereo not given), the growth in the assay with SR leukemia was 80.8% (inactive) and 94.1% (inactive) and 90.1% (inactive); with RPMI-8226 leukemia it was 83.9% (inactive) and 83.6% (inactive) and 94.5% (inactive); in the assay with OVCAR-8 ovarian, 97.5% (inactive) and 93.2% (inactive); in the assay with OVCAR-5 ovarian, 93.1% (inactive) and 81% (inactive) and 92.6% (inactive); in the assay on OVCAR-4 ovarian it was 85.1% (inactive) and 104% (inactive); in the assay with SK-OV-3 ovarian it was 101% (inactive) and 98.3% (inactive) and 97.9% (inactive). Besides, the growth in the assay with IGROV1 ovarian was 98.7% (inactive) and 94.4% (inactive); with OVCAR-3 ovarian it was 103% (inactive) and 101% (inactive) and 96% (inactive); with HS 578T breast it was 99.8% (inactive) and 88.1% (inactive) and 93.6% (inactive); in the assay on NCI/ADR-RES ovarian, 86.6% (inactive) and 92% (inactive) and 86.1% (inactive).
Regarding `O=C(Nc1ccc(Cl)cc1)c1cc2ccccc2cc1O`, the growth with SR leukemia is 15.8% (inactive) and -13.9% (active); with RPMI-8226 leukemia it was -10.7% (active) and -29% (active); with OVCAR-8 ovarian it was 26.1% (inactive) and -5.89% (active); in the assay on OVCAR-5 ovarian, 78.8% (inactive) and 42.7% (inactive); with OVCAR-4 ovarian, 34.5% (inactive) and 20.9% (inactive); in the assay with SK-OV-3 ovarian, 18.9% (inactive). Besides, the growth with IGROV1 ovarian is 23.3% (inactive) and 21.8% (inactive); in the assay on OVCAR-3 ovarian, 14.4% (inactive) and 5.62% (active); in the assay with HS 578T breast it was 15.8% (inactive) and 4.92% (active); with NCI/ADR-RES ovarian, 12.5% (inactive) and 6.49% (active).
`CCN(CC)CCNc1cc(-c2cccc(OC(F)(F)F)c2)nc2ccc(N3CCCC3)cc12`: the growth in the assay on SR leukemia is -29.4% (active) and -36.8% (active) and -10.8% (active); in the assay on RPMI-8226 leukemia it was -53.3% (active) and -33.8% (active) and 14.6% (inactive); with OVCAR-8 ovarian, 39.7% (inactive) and 2.29% (active) and 22.4% (inactive); in the assay on OVCAR-5 ovarian, 50.6% (inactive) and 5.44% (active) and 34.6% (inactive); in the assay with OVCAR-4 ovarian, 59.3% (inactive) and 44.7% (inactive) and 30% (inactive); with SK-OV-3 ovarian, 52.6% (inactive) and 10.9% (inactive) and 53.6% (inactive). Besides, the growth was -14.8% (active) and 6.93% (active) and 25.2% (inactive) in the assay with IGROV1 ovarian; 75.8% (inactive) and -2.31% (active) and 47.2% (inactive) with OVCAR-3 ovarian; 66.4% (inactive) and -7.2% (active) and 38.9% (inactive) with HS 578T breast; 9.79% (active) and -16.8% (active) and 25.2% (inactive) in the assay on NCI/ADR-RES ovarian.
For `COc1ccc(Cn2c(NCCN=C(N)N)nc(=O)n(Cc3ccc(F)cc3)c2=O)cc1`, the growth in the assay with SR leukemia was 85.5% (inactive); in the assay with RPMI-8226 leukemia, 87.9% (inactive) and 92.2% (inactive); with OVCAR-8 ovarian it was 101% (inactive) and 99.9% (inactive); in the assay on OVCAR-5 ovarian, 89.9% (inactive) and 95.8% (inactive); in the assay on OVCAR-4 ovarian it was 101% (inactive) and 92.5% (inactive); in the assay with SK-OV-3 ovarian, 98.8% (inactive) and 96.2% (inactive). Further, the growth with IGROV1 ovarian was 90.3% (inactive) and 103% (inactive); in the assay with OVCAR-3 ovarian it was 96.5% (inactive) and 104% (inactive); with HS 578T breast, 87.5% (inactive) and 66.2% (inactive); in the assay on NCI/ADR-RES ovarian it was 114% (inactive) and 103% (inactive).
Take `CC(=O)Oc1cc(C(=O)O)cc(OC(C)=O)c1OC(C)=O`: the growth with SR leukemia is 117% (inactive) and 101% (inactive); in the assay with RPMI-8226 leukemia, 96.7% (inactive) and 102% (inactive); in the assay with OVCAR-8 ovarian, 103% (inactive) and 99.9% (inactive); in the assay on OVCAR-5 ovarian, 117% (inactive) and 94.9% (inactive); in the assay on OVCAR-4 ovarian, 109% (inactive) and 97% (inactive); in the assay with SK-OV-3 ovarian, 94.1% (inactive) and 102% (inactive). The growth in the assay with IGROV1 ovarian is 130% (inactive) and 95.8% (inactive); in the assay with OVCAR-3 ovarian it was 105% (inactive); in the assay on HS 578T breast, 99.5% (inactive) and 112% (inactive); with NCI/ADR-RES ovarian it was 103% (inactive) and 96.7% (inactive).
Take `OCCN1CCN(CCCN2c3ccccc3Sc3ccc(Cl)cc32)CC1`: the growth with SR leukemia is 36.6% (inactive); with RPMI-8226 leukemia, 37.6% (inactive) and 68.9% (inactive); in the assay with OVCAR-8 ovarian, 89.3% (inactive) and 107% (inactive); in the assay on OVCAR-5 ovarian, 61.3% (inactive) and 90.7% (inactive); in the assay on OVCAR-4 ovarian it was 74.2% (inactive) and 69.8% (inactive); in the assay with SK-OV-3 ovarian it was 70% (inactive) and 87.5% (inactive). Also, the growth in the assay on IGROV1 ovarian is 47.7% (inactive) and 57.8% (inactive); in the assay with OVCAR-3 ovarian, 83% (inactive) and 81.5% (inactive); with HS 578T breast it was 63.1% (inactive) and 72.3% (inactive); with NCI/ADR-RES ovarian it was 60.9% (inactive) and 76% (inactive).
For the compound `Oc1nc(NCCc2ccccc2)sc1/C=C1\C=Nc2ncccc21`, the growth is -1.51% (active) and 5.6% (active) with SR leukemia; 38.7% (inactive) and 39.2% (inactive) in the assay with RPMI-8226 leukemia; 9.67% (active) and 14% (inactive) in the assay with OVCAR-8 ovarian; 18.1% (inactive) and 37.8% (inactive) with OVCAR-5 ovarian; 32.3% (inactive) and 23.8% (inactive) in the assay with OVCAR-4 ovarian; 2.11% (active) and 27% (inactive) in the assay with SK-OV-3 ovarian. Further, the growth was 25.6% (inactive) and 14% (inactive) with IGROV1 ovarian; 3.41% (active) and 5.65% (active) with OVCAR-3 ovarian; 8.82% (active) and 8.78% (active) in the assay on HS 578T breast; 58.4% (inactive) and 72.9% (inactive) in the assay with NCI/ADR-RES ovarian.
As for `CN(C)c1ccc(C(=C2C=CC(=[N+](C)C)C=C2)c2ccccc2Cl)cc1`, the growth in the assay on SR leukemia was -38.3% (active); in the assay on RPMI-8226 leukemia, -22.6% (active); in the assay on OVCAR-8 ovarian it was -77.5% (active) and -77.8% (active); with OVCAR-5 ovarian, -27.8% (active) and -93.8% (active); in the assay on OVCAR-4 ovarian, 4.46% (active) and -27% (active); in the assay on SK-OV-3 ovarian it was -38.7% (active) and -32.4% (active). The growth with IGROV1 ovarian was -81.1% (active) and -67.1% (active); with OVCAR-3 ovarian, -88.9% (active) and -91.4% (active); in the assay with HS 578T breast, -37.3% (active) and -21.2% (active); in the assay with NCI/ADR-RES ovarian, 23.2% (inactive) and 9.87% (active).
For `Oc1c(CN2CCCCC2)ccc2cccnc12`, the growth in the assay on SR leukemia is 32.4% (inactive) and 33.2% (inactive); with RPMI-8226 leukemia, 58.5% (inactive); with OVCAR-8 ovarian, 33.1% (inactive) and 23.3% (inactive); in the assay with OVCAR-5 ovarian it was 68.9% (inactive) and 51.1% (inactive); in the assay with OVCAR-4 ovarian it was 29.3% (inactive); with SK-OV-3 ovarian, 54.5% (inactive) and 50.8% (inactive). The growth was 46% (inactive) and 55.3% (inactive) in the assay on IGROV1 ovarian; 14.4% (inactive) and 52.7% (inactive) in the assay with OVCAR-3 ovarian; 89.5% (inactive) and 89.1% (inactive) with HS 578T breast; 7.05% (active) and 4.34% (active) in the assay on NCI/ADR-RES ovarian.
`CC[N+](CC)(CC(=O)Nc1c(C)cccc1C)Cc1ccccc1`: the growth in the assay with SR leukemia is 92.4% (inactive); in the assay with RPMI-8226 leukemia it was 74% (inactive) and 113% (inactive); in the assay on OVCAR-8 ovarian it was 95.2% (inactive) and 105% (inactive); in the assay with OVCAR-5 ovarian, 119% (inactive) and 99.1% (inactive); with OVCAR-4 ovarian it was 80.4% (inactive) and 105% (inactive); in the assay with SK-OV-3 ovarian, 102% (inactive) and 107% (inactive). In addition, the growth in the assay with IGROV1 ovarian is 85.4% (inactive) and 94.5% (inactive); in the assay on OVCAR-3 ovarian, 104% (inactive) and 109% (inactive); in the assay with HS 578T breast, 109% (inactive); in the assay on NCI/ADR-RES ovarian, 90.3% (inactive) and 102% (inactive).
Turning to `COc1cc2c(Nc3ccc(Cl)c(Cl)c3F)ncnc2cc1OCC1C[C@@H]2CN(C)C[C@@H]2C1` (stereo not given in full), the growth with SR leukemia is -23.1% (active) and -45.4% (active); in the assay on RPMI-8226 leukemia, -48.5% (active) and 6.02% (active); in the assay with OVCAR-8 ovarian it was -88.4% (active) and 27.4% (inactive); in the assay on OVCAR-5 ovarian, -89.8% (active) and 37.6% (inactive); in the assay with OVCAR-4 ovarian, -42.7% (active) and 29.5% (inactive); in the assay with SK-OV-3 ovarian it was -87.7% (active) and -13.8% (active). For the same compound, the growth was -70.1% (active) and -9.02% (active) in the assay on IGROV1 ovarian; -53.9% (active) and 25.6% (inactive) with OVCAR-3 ovarian; -16.9% (active) in the assay with HS 578T breast; -56.5% (active) and 29.6% (inactive) in the assay with NCI/ADR-RES ovarian.
For the compound `O[C@H](c1cc(C(F)(F)F)nc2c(C(F)(F)F)cccc12)[C@@H]1CCCCN1`, the growth was 11.7% (inactive) with SR leukemia; 70.1% (inactive) and 79.2% (inactive) in the assay with RPMI-8226 leukemia; 80.3% (inactive) and 64.2% (inactive) with OVCAR-8 ovarian; 79.5% (inactive) and 69.3% (inactive) with OVCAR-5 ovarian; 69.7% (inactive) and 59.8% (inactive) in the assay with OVCAR-4 ovarian; 79.1% (inactive) and 74.6% (inactive) with SK-OV-3 ovarian. Besides, the growth with IGROV1 ovarian was 47.8% (inactive) and 46.4% (inactive); in the assay on OVCAR-3 ovarian, 68.1% (inactive) and 55% (inactive); in the assay with HS 578T breast, 66.3% (inactive) and 63% (inactive); in the assay with NCI/ADR-RES ovarian, 65.7% (inactive) and 56.1% (inactive).
With `NC(=S)NN=C1CCC(C2CCCCC2)CC1` (stereo not given), the growth is 125% (inactive) with SR leukemia; 67.1% (inactive) and 74.9% (inactive) in the assay with RPMI-8226 leukemia; 100% (inactive) and 98.8% (inactive) in the assay on OVCAR-8 ovarian; 110% (inactive) and 93.3% (inactive) in the assay with OVCAR-5 ovarian; 33.8% (inactive) in the assay on OVCAR-4 ovarian; 100% (inactive) and 101% (inactive) with SK-OV-3 ovarian. In addition, the growth is 98.2% (inactive) and 89.4% (inactive) with IGROV1 ovarian; 83.9% (inactive) and 85.7% (inactive) with OVCAR-3 ovarian; 79.3% (inactive) and 109% (inactive) with HS 578T breast; 96.8% (inactive) and 102% (inactive) with NCI/ADR-RES ovarian.

These data come from PubChem BioAssay (NCI).
